Active and inactive are the calls of the source. How the source made its calls: active means hit-call score of the fitted dose curve at least 0.9, where 1 is the maximum; inactive means score below 0.9.

The AC50 is the concentration at which the activity in the assay is half-maximal.

Read-out in the assay: ATP-citrate lyase (ACLY), ACLY (gene 47)
Briefly: LTEA_HepaRG_ACLY: Life Technologies and Expression Analysis (LTEA) Assay for ATP-citrate lyase (ACLY) using HepaRG (AID 2283466). The following applies: mRNA level, 48 h; actives raise or lower the signal. The protocol: LTEA_HepaRG is a cell based, multiplexed-readout assay that uses HepaRG, a human liver cell line, with measurements taken at 48 hours after chemical dosing on a 96-well plate.LTEA_HepaRG_ACLY is one of 102 assay component(s) measured in the LTEA HepaRG cell culture assay. It is a marker of Steatosis.Data from the assay component LTEA_HepaRG_ACLY was analyzed into 1 endpoint. This assay endpoint, LTEA_HepaRG_ACLY, was analyzed with bidirectional fitting relative to DMSO as the negative control and baseline of activity. Using a type of inducible reporter, measures of mRNA induction for gain or loss-of-signal activity can be used to understand regulation of transcription factor activity. To generalize the intended target to other relatable targets, this assay endpoint is annotated to the lyase intended target family, where the subfamily is steatosis.
A total of 1060 chemcials from the ToxCast library were tested in eight-point concentration-response experiments. Cell culture and cytotoxicity assays were conducted at Thermo Fisher Scientific's Custom Services facility (Madison, WI). A single lot of human HepaRG cells (Thermo Fisher Scientific, Frederick, MD) was used for the cell culture experiments. 96-well format collagen type I coated plates of human HepaRG cells were prepared using established methods. Briefly, cryopreserved HepaRG cells were thawed, plated at a density of approximately 100,000 cells/well in HepaRG Thaw, Plate, and General Purpose media (HPRG770, Thermo Fisher Scientific), and incubated for 48 hours. 0.5% DMSO was selected as vehicle control to balance the requisite need of DMSO in HepaRG cultures to maintain differentiation (for example, baseline metabolism, proportions of hepatocytes vs. cholangiocytes), while enabling further hepatic receptor pathway activation (for example, PXR and CAR) in response to chemical exposure. 48 hours after plating, the culture medium was replaced with HepaRG Serum-Free Incudtion Media. Cells were exposed to each test chemical in duplicate and maintained in CO2 incubators for another 48 hours. Chemical plates were thawed to room temperature and 200x concentrations of treatment groups were prepared. 8-point conentration-reponse curves were made with the highest exposure at 100 uM, followed by half-log dilutions, all in 0.5% DMSO. Each test plate contained variouse controls, induction positive controls (1mM phenobarbital), cytotoxicity positive controls ([…] aflatoxin B1), vehicle controls (0.5% DMSO), and total lysis controls (0.5% DMSO). Cell morphology images were taken using an Essen IncuCyte FLR automated microscope, with six 96-well plates imaged in about 24 minutes. Images were captured and exported and JPEG files. Spent culture media was transfered to black-well plates for the LDH assay, and remaining media was sorted at -80 C for later use. Cells were treated with RLT buffer and frozen until shipped for gene expression analysis. Total RNA was isolated from the cell suspension in 75 uL of Buffer RLT (Qiagen, Germantown, MD 20874) by Quintiles/Expression Analysis (Durham, NC) using a custom isolation procedure. Total RNA from each plate well was transferred to a preamplification plate. Fluidigm's 96.96 Dynamic ArrayTM (Fluidigm, Amsterdam, the Netherlands) technology was used for gene expression analyses by quantitative reverse transcription polymerase chain reaction (qRT-PCR, performed by Quintiles/Expression Analysis, Durham, NC)89. Standard TaqManTM Assays (Applied Biosystems/ThermoFisher Scientific, Foster City, CA) were used to assess the expression of 93 genes selected based on their selectivity and sensitivity to important hepatic receptors known to be modulated by environmental chemicals; importance in human hepatocyte functionality; and hepatotoxicity. […]
Regarding `N#C[C@@H]1CC(F)(F)CN1C(=O)CNC1CC2CCC(C1)N2c1ncccn1` (stereo not given in full), the compound was called inactive.

On to `COCC(C)O` (stereo not given), for which the compound was classed as inactive. Same read-out and setting: for `Cc1cc(CCN2CCN(c3nsc4ccccc34)CC2)cc2c1NC(=O)CC2(C)C` the value was “inactive”; for `CCCCCCC(=O)O`, “inactive”. Turning to `CCCCCCCCC(=O)O`, the outcome was inactive.

Take `CN(C)C=O`: the call was inactive. Turning to `CCN(CC)CCNc1ccc(CNC=O)c2sc3ccc(OC)cc3c(=O)c12`, the AC50 was 83.2 µM (active). Regarding `CCCCCCCC(=O)O`, the AC50 is 12.4 µM (active). `CCCCCCCCOC(=O)CCCCCCCCC(=O)OCCCCCCCC`: the compound was called inactive.

On to `O=C(O)Cc1cc(I)c(Oc2cc(I)c(O)c(I)c2)c(I)c1`, for which the AC50 is 56.3 µM (active). On to `CN1CCN(c2ccccc2/C=C2\SCCN(c3ccc(Cl)c(Cl)c3)C2=O)CC1`, for which the compound was classed as inactive.

For the compound `Nc1cccc2c(N)cccc12`, the result was inactive. As to `CC(O)CO` (stereo not given), the compound was called inactive. In the case of `Cc1oc(-c2ccccc2)nc1CCOc1ccc(C[C@H](Nc2ccccc2C(=O)c2ccccc2)C(=O)O)cc1`, the AC50 was 22.6 µM (active). Consider `OC1CCCCC1`, for which the result was inactive. Take `CN1CCC[C@H]1c1cccnc1`: the compound was classed as inactive. Same read-out and setting: for `O=c1c(-c2ccc(O)cc2)coc2cc(O)ccc12` the value was “inactive”; for `CC(C)(C)c1cc(C(C)(C)C)c(O)c(C(C)(C)C)c1`, “inactive”. Consider `CCCCCCCCCCCCc1ccccc1S(=O)(=O)O`, for which the outcome was inactive. With `CCCOC(=O)c1ccc(O)cc1`, the compound was called inactive. Same read-out and setting: the result for `CCC(=C(c1ccc(O)cc1)c1ccc(OCCN(C)C)cc1)c1ccccc1` reads “inactive”; that for `C#C[C@]1(O)CC[C@H]2[C@@H]3CCC4=CC(=O)CC[C@@H]4[C@H]3CC[C@@]21C`, “inactive”. Still for that read-out and setting: the result for `CC(=O)NC1(c2cccc(F)c2)CCN(CC[C@@]2(c3ccc(Cl)c(Cl)c3)CN(c3ccccc3)C(=O)CO2)CC1` reads “inactive”. Same read-out and setting: for `CCOC(=O)CC(O)(CC(=O)OCC)C(=O)OCC` the value was “inactive”. For the compound `OCCC(F)(F)C(F)(F)C(F)(F)C(F)(F)C(F)(F)C(F)(F)C(F)(F)C(F)(F)F`, the result was inactive.

Regarding `CCCOc1sc(C(=O)N2CCC(c3cc(CN)ccc3F)CC2)c(C)c1Br`, the call was inactive.

Take `CCCCC(CC)COC(=O)CCCCC(=O)OCc1ccccc1` (stereo not given): the compound was classed as inactive. Same read-out and setting: for `O=C(O)c1ccccc1C(c1ccc(O)cc1)c1ccc(O)cc1` the value was “inactive”. Still for that read-out and setting: the result for `C[C@@H]1C[C@H]2[C@@H]3CCC4=CC(=O)C=C[C@]4(C)[C@@]3(F)[C@@H](O)C[C@]2(C)[C@@]1(O)C(=O)COP(=O)(O)O` reads “inactive”; that for `ClC1=C(Cl)C(Cl)(Cl)C(Cl)=C1Cl`, “inactive”. For the compound `CC#C[C@]1(O)CC[C@H]2[C@@H]3CCC4=CC(=O)CCC4=C3[C@@H](c3ccc(N(C)C)cc3)C[C@@]21C`, the AC50 was 79.1 µM (active).

Regarding `COc1ccc([N+](=O)[O-])cc1N`, the compound was called inactive. Still for that read-out and setting: the result for `c1ccc2c(c1)ccc1ccccc12` reads “inactive”. Consider `CC[C@H](c1ccc(O)cc1)[C@@H](CC)c1ccc(O)cc1`, for which the AC50 was 83.9 µM (active). Regarding `CC(C)(C)c1ccc(O)c(C(C)(C)C)c1`, the compound was called inactive. In the case of `Cc1cc(C)c(O)c(C)c1`, the compound was classed as inactive. The same measure, in the same setting: for `O=C(OCCOCCOC(=O)c1ccccc1)c1ccccc1` the value was “inactive”; for `Oc1cccc(O)c1`, “inactive”; for `CC1=C(/C=C/C(C)=C/C=C/C(C)=C/C(=O)O)C(C)(C)CCC1`, “inactive”. Still for that read-out and setting: for `c1ccc2c(c1)Cc1ccccc1-2` the value was “inactive”.

The record behind these values is PubChem BioAssay (EPA / NIEHS).
